Compound activity: PubChem BioAssay, Broad Institute
PGC1a acetyl inh = lowers PGC1a acetylation signal in U2OS cells; inhibition, % at 15.6 µM; AlphaScreen anti-acetyl-lysine; with virally co-expressed GCN5 acetyltransferase; 0.17% of 350,000 active; AID 651687;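 active = every replicate shows inhibition of at least 40%; inconclusive = mean inhibition at least 40% but some replicate below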;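 also: 0% = neutral control wells and 100% = positive control wells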
EBV LMP1 NFkB = reduces LMP1-driven NF-kappaB luciferase signal. LMP1-induced NF-kappaB luciferase reporter cells, luminescence. inhibition, % at 12.5 µM. 0.69% of 350,000 active; in the data active = inhibition above about 41%; inconclusive = no clear call, values can overlap the other calls;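 also: 0% = neutral control wells and 100% = reference inhibitor control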
PAX8 inh HTS = PAX8 transcriptional activity inhibition; RMG-I TPO-luciferase reporter, SteadyGlo, 24 h; inhibition, % at 12.6 µM; 1.2% of 360,000 active;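 active = mean replicate inhibition at least 60% with every replicate also reaching 60%; inconclusive = only one of the two criteria is met; inactive = mean below 60% and not all replicates reaching 60%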;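 also: luciferase light reporting Pax8 driven TPO promoter activity; plate controls were median of neutral control wells for no effect and mitoxantrone controls for full effect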
TRPM1 prom inh = reduces MITF-dependent TRPM1 promoter luciferase signal | SK-MEL-5 TRPM1 promoter luciferase, 24 h | AID 488899 | 0.83% of 330,000 active | inhibition, % at 12.5 µM;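 active = mean inhibition across replicates of 60% or more, whatever share of single replicates reaches that level; inconclusive = some that reach 60%, reason not given; inactive = mean inhibition across replicates below 60%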
LGR2 inh = inhibitors of bursicon-induced Drosophila LGR2 receptor cAMP signaling. inhibition, % at 9.99 µM. 0.35% of 380,000 active. HEK293 LGR2, CRE-luciferase, bursicon-stimulated, 4 h;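 active = drop in luminescence signal, shown as inhibition above about 50% in the replicate tests, limit read from the data, passing the limit was not always enough; inconclusive = probably only some replicates passing the limit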;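 also: agonist challenge used bursicon conditioned medium at about half maximal strength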
EWS-Fli block = blocks EWS/Fli oncoprotein-driven transcription; 0.67% of 350,000 active; A673 NR0B1-luciferase reporter, viability-normalised; inhibition, % at 12.6 µM;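 active = mean inhibition of at least 50% after viability correction, with every replicate also passing that limit; inconclusive = mean reaches 50% but only one of two replicates passes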;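 also: firefly luciferase signal divided by Alamar Blue viability fluorescence both relative to DMSO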
Starred values were filed as active, the others as inactive. Compounds with a hit are over-represented: about 2.2% of the library has one in this group of screens.

`C[C@@H]1CCCCO[C@H](CN(C)S(=O)(=O)c2ccccc2)[C@@H](C)CN([C@@H](C)CO)C(=O)c2cc(NC(=O)CCCN(C)C)ccc2O1` gave PGC1a acetyl inh -7, PAX8 inh HTS -19, LGR2 inh -2 and EWS-Fli block -5.
For O=C(CNC(=S)N(Cc1ccccc1F)C1CCCCC1)NCC1CCCO1 (configuration not stated) the results were PGC1a acetyl inh 9, EBV LMP1 NFkB 2, PAX8 inh HTS 65*, TRPM1 prom inh -8, LGR2 inh 4 and EWS-Fli block -5.
`CCN(c1ccccc1)S(=O)(=O)c1ccc(NC(=O)c2nc(S(C)(=O)=O)ncc2Cl)cc1` gave EBV LMP1 NFkB 2 and TRPM1 prom inh 100*.
For O=c1cc(O)c2sc(Nc3ccc(F)c(Cl)c3)nc2[nH]1 the results were PGC1a acetyl inh -2, EBV LMP1 NFkB -104, PAX8 inh HTS 74*, TRPM1 prom inh 30, LGR2 inh 5 and EWS-Fli block 28.
Screening O=C(Oc1ccc(Cl)c2cccnc12)N1CCOCC1 returned EBV LMP1 NFkB -8, PAX8 inh HTS -10 and TRPM1 prom inh -1.
For O=C1c2cccc3cc([N+](=O)[O-])cc(c23)C(=O)N1CCN1CCCC1 the results were EBV LMP1 NFkB 74*, PAX8 inh HTS 90*, TRPM1 prom inh 84*, LGR2 inh 32 and EWS-Fli block 69*.
Cc1ccc(Oc2c(C(N)=O)cc([N+](=O)[O-])cc2[N+](=O)[O-])cc1 was read as EBV LMP1 NFkB 12, PAX8 inh HTS 23, TRPM1 prom inh 92* and LGR2 inh 11.
`CC(C)NC(=O)Nc1ccc2c(c1)C(=O)N([C@@H](C)CO)C[C@H](C)[C@@H](CN(C)C(=O)CCC(F)(F)F)OCCCC[C@H](C)O2` gave PGC1a acetyl inh -2, PAX8 inh HTS -11 and LGR2 inh 13.
Screening CCOC(=O)c1ccc(NC(=O)Cn2nc(C)c3ccccc3c2=O)cc1 returned PGC1a acetyl inh 12, EBV LMP1 NFkB 6, PAX8 inh HTS 15, TRPM1 prom inh 16, LGR2 inh -2 and EWS-Fli block -2.
`COc1ccc(-c2cnc3c(c2)C(=O)N([C@H](C)CO)C[C@@H](C)[C@@H](CN(C)C(=O)Nc2c(C)noc2C)O3)cc1` gave PGC1a acetyl inh 43*, LGR2 inh 10 and EWS-Fli block 27.
For C[C@@H]1CN([C@@H](C)CO)C(=O)c2cc(C#CCN(C)C)cnc2O[C@@H]1CN(C)Cc1ccc(-c2ccccc2)cc1 the results were PGC1a acetyl inh -4, LGR2 inh -12 and EWS-Fli block 35.
COc1ccc(-c2nnc(NC(=O)c3ccc(S(=O)(=O)N4CCCc5ccccc54)cc3)o2)cc1 was read as PGC1a acetyl inh -3, EBV LMP1 NFkB 49* and TRPM1 prom inh 30.
`COc1ccc2nc(C)cc(NCc3cccc(C(F)(F)F)c3)c2c1` gave EBV LMP1 NFkB -13, PAX8 inh HTS 22, TRPM1 prom inh 69*, LGR2 inh -10 and EWS-Fli block 22.
For Nc1c(-c2ccccc2)nc(Cl)nc1-c1ccccc1 the results were PGC1a acetyl inh -11, EBV LMP1 NFkB 2, PAX8 inh HTS -11 and TRPM1 prom inh -3.
Screening O=C(C=Cc1ccccc1)c1ccc([N+](=O)[O-])cc1 returned PGC1a acetyl inh 1, EBV LMP1 NFkB 56*, PAX8 inh HTS -17, TRPM1 prom inh -8, LGR2 inh -13 and EWS-Fli block 0.
For C[C@H](CO)N1C[C@H](C)[C@H](CN(C)C(=O)Nc2ccc(C(F)(F)F)cc2)Oc2ccc(NS(=O)(=O)c3ccc(Cl)cc3)cc2C1=O the results were PGC1a acetyl inh 2, PAX8 inh HTS 6, LGR2 inh 9 and EWS-Fli block -4.
Screening COCC(=O)N(C)C[C@@H]1Oc2cc(C3=CCCCC3)ccc2S(=O)(=O)N([C@H](C)CO)C[C@H]1C returned PGC1a acetyl inh -8, LGR2 inh 15 and EWS-Fli block 0.
`O=C(C(Br)=Cc1ccccc1)c1ccccc1` gave PGC1a acetyl inh -160, EBV LMP1 NFkB -28, PAX8 inh HTS 86*, TRPM1 prom inh 94*, LGR2 inh 32 and EWS-Fli block 58*.
C[C@@H]1CN([C@H](C)CO)S(=O)(=O)c2ccc(C#Cc3ccc(F)cc3)cc2O[C@H]1CN(C)C(=O)NC1CCCC1 was read as PGC1a acetyl inh 23, LGR2 inh 34 and EWS-Fli block 29.
`O=C(c1ccc2c(c1)OCO2)N1CCN(c2ccc(C(F)(F)F)cn2)CC1` gave EBV LMP1 NFkB 13, PAX8 inh HTS 132*, TRPM1 prom inh 4, LGR2 inh 3 and EWS-Fli block -6.
Screening CC1CCCN(S(=O)(=O)c2cc3c4c(c2)C(C)C(=O)N4CCC3)C1 (configuration not stated) returned PGC1a acetyl inh -9, EBV LMP1 NFkB 69*, PAX8 inh HTS -14, TRPM1 prom inh -6, LGR2 inh 9 and EWS-Fli block 7.
`Cc1noc(C)c1NC(=O)N(C)C[C@@H]1OCCCC[C@@H](C)Oc2ccc(NS(=O)(=O)c3ccccc3)cc2C(=O)N([C@@H](C)CO)C[C@H]1C` gave PGC1a acetyl inh 1, PAX8 inh HTS -24, LGR2 inh -12 and EWS-Fli block -12.
`CCN1CCCC1CNC(=O)c1ccc2c(c1)NC(=O)/C(=C\c1ccc(C)cc1)S2` (configuration not stated) gave PGC1a acetyl inh -8, EBV LMP1 NFkB -22, PAX8 inh HTS 34, TRPM1 prom inh 81* and LGR2 inh -5.
Screening CCOC(=O)C(C)Sc1nnc(-c2c[nH]c3ccccc23)n1C (configuration not stated) returned EBV LMP1 NFkB 2, PAX8 inh HTS 0, TRPM1 prom inh 7 and EWS-Fli block -4.
CN(C)CCNc1ccc(CO)c2sc3ccc(O)cc3c(=O)c12 was read as PGC1a acetyl inh -3, EBV LMP1 NFkB 49*, PAX8 inh HTS 96*, TRPM1 prom inh 85* and EWS-Fli block 43.
C/C(Cc1ccccc1)=N\NC(=O)c1ccccn1 was read as EBV LMP1 NFkB -9, PAX8 inh HTS -53, TRPM1 prom inh -1, LGR2 inh 3 and EWS-Fli block -36.
Screening CC(C)C[C@H](NC(=O)c1nc[nH]c1C(=O)N[C@@H](CC(C)C)C(=O)OC(C)(C)C)C(=O)OC(C)(C)C returned EBV LMP1 NFkB 2, PAX8 inh HTS 66*, LGR2 inh -2 and EWS-Fli block 24.
Screening CC1=C/C(=N\NC(=S)Nc2cccnc2)CC(C)(C)C1 returned PGC1a acetyl inh 7, EBV LMP1 NFkB 9, PAX8 inh HTS 12, TRPM1 prom inh 62*, LGR2 inh -6 and EWS-Fli block 29.
Screening NC(=S)NN=Cc1nccc2c(N)cccc12 returned EBV LMP1 NFkB 76*, PAX8 inh HTS -10, LGR2 inh 22 and EWS-Fli block -5.
